From PubChem BioAssay (Tox21) come the findings set out here.

A short description of assay [1]: qHTS assay for small molecules that induce genotoxicity in human embryonic kidney cells expressing luciferase-tagged ATAD5 (AID 651632). Note: nearly all actives have a fitted effect of over 15% in size. In a few lines:
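Quantitative HTS in HEK293T expressing luciferase-tagged ATAD5, whose levels rise upon DNA damage. Exposure ran 16 hr at 37C and 5% CO2, with luminescence read 30 min after Amplite addition at room temperature.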
In general terms: In qHTS, concentration-response curves come from the screen itself.

The nature of assay [2]: qHTS assay for small molecule agonists of the p53 signaling pathway - cell viability (AID 651633; calls by dose curve;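 note: p53RE-bla HCT reporter cells with a stable beta-lactamase p53 reporter; series mostly up to about 83 µM; nearly all actives have a fitted effect of over 30% in size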). In a few lines: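 Viability counter-read: CellTiter-Glo luminescence (30 min, room temperature) in the same p53RE-bla plates. These plates had been exposed to compounds for 16 h at 37 C.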
The nature of assay [3]: qHTS assay for small molecules that induce genotoxicity in human embryonic kidney cells expressing luciferase-tagged ATAD5 - cell viability (AID 651634; calls by dose curve; note: nearly all actives have a fitted effect of over 25% in size). In a few lines:
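After 15.5 hr incubation with compound at 37C, 5% CO2, HEK293T ATAD5-luciferase cells received CellTiter-Fluor reagent; fluorescence intensity was quantified following 30 min at 37C.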

Assay [4] is described as follows: qHTS assay for small molecule disruptors of the mitochondrial membrane potential - cell viability (AID 720634; calls by dose curve;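 note: human HepG2 liver cancer cells; series mostly up to about 83 µM; nearly all actives have a fitted effect of over 20% in size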). The procedure, abridged:
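ATP-based luminescent viability readout (CellTiter-Glo, 30 min, room temperature) in HepG2 cells multiplexed with the m-MPI membrane potential dye; compound exposure lasted 1 hr at 37 C.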

Assay [5] can be described thus: qHTS assay to test for compound auto fluorescence at 590 nm (red) in HepG2 cells (AID 720674). The procedure, abridged:
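We screened compounds on adherent HepG2 cells, incubating them for an hour at 37 C in 5% CO2 before reading emission at 590 nm under 540 nm excitation; values reflect equivalence to Rose Bengal sodium fluorescence.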

A short description of assay [6]: qHTS assay to test for compound auto fluorescence at 535 nm (green) in HepG2 cells (AID 720675).
A short description of assay [7]: qHTS assay to test for compound auto fluorescence at 460 nm (blue) in HEK293 cells (AID 720678). In a few lines: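 HEK293 cells (2,000/well, medium with 10% dialyzed FBS) attached 4-5 hr, then exposed to compound overnight at 37C, 5% CO2. Blue fluorescence read at 405/460 nm, with triamterene as reference fluorophore.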
The nature of assay [8]: qHTS assay to test for compound auto fluorescence at 590 nm (red) in HEK293 cells (AID 720679). The procedure, abridged: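 HEK293 cells (2,000/well, 10% dialyzed FBS) attached 4-5 hr, then dosed with compound or DMSO and incubated overnight at 37C, 5% CO2. Red fluorescence read at 540/590 nm, Rose Bengal sodium as reference fluorophore.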
A short description of assay [9]: qHTS assay to test for compound auto fluorescence at 535 nm (green) in HEK293 cells (AID 720680).
Assay [10] can be described thus: qHTS assay to test for compound auto fluorescence at 460 nm (blue) in HEK293 cell free culture (AID 720681). The procedure, abridged: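 Blue fluorescence (Ex 405/Em 460 nm, triamterene-equivalent) was read immediately after pin transfer of compound or DMSO into medium (DMEM, 10% FBS) without cells.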
Assay [11] is described as follows: qHTS assay to test for compound auto fluorescence at 535 nm (green) in HEK293 cell free culture (AID 720682). In a few lines:
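DMEM + 10% FBS, cell-free; cpd or DMSO pinned in; Ex485/Em535 read; output as fluorescein-equivalent signal.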

Assay [12] in a line: qHTS assay to test for compound auto fluorescence at 590 nm (red) in HEK293 cell free culture (AID 720683). In a few lines:
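Red-channel autofluorescence of compounds in culture medium (DMEM, 10% FBS), no cells, measured at 540/590 nm. Rose Bengal sodium is the reference fluorophore for equivalence.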

The nature of assay [13]: qHTS assay to test for compound auto fluorescence at 590 nm (red) in HepG2 cell free culture (AID 720684). In a few lines: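 Cell-free; medium MEM + 10% FBS; compound or DMSO added by pintool; read Ex 540/Em 590 nm; Rose Bengal sodium as red reference fluorophore.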
Assay [14] is described as follows: qHTS assay to test for compound auto fluorescence at 460 nm (blue) in HepG2 cell free culture (AID 720685). The procedure, abridged:
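Cell-free plates of MEM plus 10% FBS received 23 nL compound or DMSO vehicle; blue-channel (405/460 nm) intensity scored against triamterene as reference fluorophore.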

Assay [15] can be described thus: qHTS assay to test for compound auto fluorescence at 535 nm (green) in HepG2 cell free culture (AID 720686).
A short description of assay [16]: qHTS assay to test for compound auto fluorescence at 460 nm (blue) in HepG2 cells (AID 720687). In a few lines: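 Blue-channel autofluorescence (Ex/Em 405/460 nm, triamterene-equivalent) was measured after 1 hr compound exposure at 37 C, 5% CO2. Cells were HepG2, plated overnight at 37 C in MEM plus 10% FBS.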
Assay [17] has as its target Glucocorticoid receptor (Homo sapiens) (UniProt P04150). Description: qHTS assay to identify small molecule antagonists of the glucocorticoid receptor (GR) signaling pathway (AID 720692; active = well fitted inhibition curve with a large enough effect in the signal ratio in the repeat runs, not every such curve was filed as active; the % refers to the signal ratio). The procedure, abridged: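 Quantitative HTS in antagonist format: HeLa cells expressing endogenous GR and a stably integrated GRE-bla reporter, stimulated with 5 nM dexamethasone (final) alongside test compounds for 18 h.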

The nature of assay [18]: qHTS assay for small molecule disruptors of the mitochondrial membrane potential (AID 720635). Note: potency is the fitted concentration of half-maximal effect. The procedure, abridged:
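Mitochondrial membrane potential tracked with Mito-MPS dye, red aggregates (ex 540/em 590 nm) against green monomers (ex 490/em 535 nm). Compound treatment 1 hr at 37C, dye 30 min in HepG2.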

Assay [19] concerns the target Glucocorticoid receptor (Homo sapiens) (UniProt P04150). Kind of assay: qHTS assay to identify small molecule agonists of the glucocorticoid receptor (GR) signaling pathway (AID 720691; active = well fitted activation curve with a large enough effect in the signal ratio in the repeat runs, not every such curve was filed as active; the % refers to the signal ratio). The procedure, abridged: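 Cells: GR-bla HeLa, endogenous GR with stably integrated GRE-beta-lactamase reporter. Treatment 18 h, 37 C, compounds delivered in DMSO. Detection via LiveBLAzer B/G FRET substrate, 2 h RT, fluorescence intensity.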

Molecules are shown by their SMILES. Records with an inconclusive call do not appear. Activity calls are given as the source filed them. Unless noted, calls come from the whole dose curve; as a rule, active = well fitted curve in the direction sought with a large enough effect in the repeat runs; inconclusive = weak or mixed curves; inactive = no such curve, though single readings can be large; an effect the other way counts as inactive or inconclusive.

Sequence of Glucocorticoid receptor (Homo sapiens) (P04150 whole entry, looked up): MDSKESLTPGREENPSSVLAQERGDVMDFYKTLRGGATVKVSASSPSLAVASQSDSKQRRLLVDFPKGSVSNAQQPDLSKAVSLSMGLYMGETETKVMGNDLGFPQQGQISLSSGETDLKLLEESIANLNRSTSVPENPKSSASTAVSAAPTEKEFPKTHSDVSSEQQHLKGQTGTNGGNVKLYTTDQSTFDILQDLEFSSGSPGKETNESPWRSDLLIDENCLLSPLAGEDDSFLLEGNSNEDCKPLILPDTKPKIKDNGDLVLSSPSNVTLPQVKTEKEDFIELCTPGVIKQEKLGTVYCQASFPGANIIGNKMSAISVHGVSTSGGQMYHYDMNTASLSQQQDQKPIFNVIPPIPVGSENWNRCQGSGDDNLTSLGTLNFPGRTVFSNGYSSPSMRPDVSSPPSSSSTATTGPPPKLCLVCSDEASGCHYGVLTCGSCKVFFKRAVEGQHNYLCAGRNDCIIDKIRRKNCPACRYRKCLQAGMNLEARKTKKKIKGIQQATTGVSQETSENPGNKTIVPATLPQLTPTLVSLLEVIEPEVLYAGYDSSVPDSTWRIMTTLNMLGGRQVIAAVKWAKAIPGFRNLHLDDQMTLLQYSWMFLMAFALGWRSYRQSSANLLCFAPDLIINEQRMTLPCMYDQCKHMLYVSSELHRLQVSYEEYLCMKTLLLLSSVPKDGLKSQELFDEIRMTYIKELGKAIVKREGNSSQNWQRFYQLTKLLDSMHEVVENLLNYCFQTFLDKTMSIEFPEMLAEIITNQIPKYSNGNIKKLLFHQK

For `CCC1(C)CC(=O)NC1=O` (configuration not stated), the Potency entry in assay [1], in [2], in [3], in assay [4], in [7] and in assay [10] was “inactive” in each case. The Potency entry in assay [14], in [16] and in assay [17] was “inactive” in each case. Moreover, the compound was called inactive in assay [5], in [6], in [8], in [9], in assay [11] and in assay [12]. Further, the result in [13] and in [15] was inactive.
Take `OCC1CC=CCC1` (configuration not stated): the Potency entry in assay [1], in assay [2], in assay [3], in assay [4], in assay [18] and in assay [7] was “inactive” in each case. For the same compound, the Potency entry in [10], in assay [14] and in assay [16] was “inactive” throughout. Further, the compound was called inactive in [5], in assay [6], in assay [9], in [11], in assay [12] and in assay [13]. The outcome in [15] was inactive.
Regarding `CCCCCCOC(=O)CCCCCCCC(=O)OCCCCCC`, the Potency result in assay [1], in assay [3], in assay [4], in [18], in assay [7] and in assay [10] was “inactive” each time. Moreover, the Potency entry in [14], in assay [16], in assay [19] and in assay [17] was “inactive” each time. For the same compound, the compound was classed as inactive in assay [5], in assay [6], in assay [8], in [9], in assay [11] and in [12]. Besides, the result in assay [13] and in assay [15] was inactive.
As for `CCOC(=O)OCC`, the Potency entry in [1], in assay [2], in assay [3], in assay [7], in [14] and in [16] was “inactive” throughout. The Potency result in [19] and in assay [17] was “inactive” each time. Also, the call in assay [5], in [6], in [8], in assay [9], in assay [11] and in assay [13] was inactive. In addition, the result in assay [15] was inactive.
On to `CC1=C(C=O)C(C)(C)CCC1`, for which the Potency result in [1], in assay [2], in [3], in assay [4], in [7] and in assay [10] was “inactive” each time. The Potency result in assay [14], in [16], in [19] and in assay [17] was “inactive” in each case. Besides, the call in assay [5], in assay [8], in assay [11], in assay [12], in assay [13] and in assay [15] was inactive.
On to `Cc1oc(C)c(C(=O)Nc2ccccc2)c1C`, for which the Potency result in [1], in assay [3], in [4], in assay [7], in [10] and in assay [14] was “inactive” throughout. Besides, the Potency entry in [16] and in assay [19] was “inactive” in each case. Besides, in assay [18], the Potency is 27.3 µM (active). Also, the call in [5], in [6], in assay [8], in assay [9], in assay [11] and in assay [12] was inactive. The outcome in assay [13] and in assay [15] was inactive.
`O=C(O)C(Cc1cc(I)c(O)c(I)c1)c1ccccc1` (configuration not stated): the Potency entry in [1], in [2], in assay [3], in [4], in [18] and in assay [10] was “inactive” in each case. Besides, the Potency result in assay [14], in assay [16], in assay [19] and in [17] was “inactive” in each case. The result in assay [5], in assay [6], in assay [8], in assay [9], in assay [11] and in assay [12] was inactive. Moreover, the call in assay [13] and in [15] was inactive.
